Measurements: the supplement of paper PMC10646978
± gives the standard deviation.

Legend:
Conditions in all cases: modulator concentration 10 µM
[1] = tested on: RAW-Dual (murine macrophage reporter line); experiment: NF-kB reporter (SEAP) activity fold change vs agonist alone; higher = enhanced NF-kB activity
Outline: (§1)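 RAW-Dual murine macrophage reporter cells were seeded at 50 000 per well in 384-well plates and pre-incubated 1 hour at 37 °C with compound pin-transferred to 10 μM final. After 1 hour, a PRR agonist was added and cells incubated overnight. Supernatant NF-κB (SEAP, QUANTI-Blue, 620 nm absorbance) and IRF (Lucia luciferase, QUANTI-Luc, luminescence) signals were divided by the mean agonist-only control on the same plate to give fold change. Two replicate plates were averaged, with errors by propagation.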

[2] = tested on: RAW-Dual (murine macrophage reporter line); experiment: IRF reporter (Lucia luciferase) activity fold change vs agonist alone; higher = enhanced IRF activity
Outline: as §1

[3] = tested on: RAW-Dual (murine macrophage reporter line); experiment: viability score (confluency relative to resting cells, overnight) (fraction); higher = more viable, active = viable (0.7 or more)
Outline: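 RAW-Dual macrophages in 384-well plates were treated overnight with compound at 10 μM final. IncuCyte imaging recorded confluency, and IncuCyte software built two confluency masks across every imaged well. The viability score expresses confluency relative to resting cells and was judged against a cutoff, which a compound met only if both masks exceeded 70% of resting cells.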

[4] = agonist: CpG ODN 1826 0.5 ug/mL

Row | SMILES | NF-kB reporter [1, 4] | NF-kB reporter ([1]; agonist: LPS 0.1 ug/mL) | NF-kB reporter ([1]; agonist: MPLA […]) | IRF reporter ([2]; agonist: 3'3'-cGAMP 10 ug/mL) | IRF reporter ([2]; agonist: LPS 0.1 ug/mL) | IRF reporter ([2]; agonist: MPLA […]) | viability score [3]
1 | CC(C)OCc1ccc(C(=O)Nc2nnc(C(C)C)s2)o1 | 0.988 ± 0.1 | 1 ± 0.079 | 0.961 ± 0.15 | 0.986 ± 0.051 | 1.11 ± 0.068 | 1.05 ± 0.08 | 1.01 (active)
2 | CNC(=O)c1cc(Oc2ccc(NC(=O)Nc3ccc(Cl)c(C(F)(F)F)c3)cc2)ccn1.Cc1ccc(S(=O)(=O)O)cc1 | 0.448 ± 0.038 | 0.8 ± 0.048 | 0.791 ± 0.072 | 0.246 ± 0.019 | 0.575 ± 0.047 | 0.513 ± 0.069 | 1.01 (active)
3 | CC(=O)Oc1ccc2c(c1)c(C(C)=O)c(C)n2C | 0.859 ± 0.071 | 0.972 ± 0.1 | 0.963 ± 0.091 | 0.783 ± 0.028 | 1.13 ± 0.15 | 1.27 ± 0.25 | 1.02 (active)
4 | CC#CC(=O)Nc1ccc(N2CCOCC2=O)c(C)c1 | 0.993 ± 0.062 | 1.01 ± 0.086 | 1.01 ± 0.092 | 0.961 ± 0.058 | 0.913 ± 0.084 | 0.865 ± 0.14 | 1.01 (active)
5 | O=C(C=Cc1ccccc1)NC(NC(=S)Nc1ccc(Cl)cc1)C(Cl)(Cl)Cl (stereo not drawn) | 1.16 ± 0.11 | 0.783 ± 0.11 | 5.38 ± 0.2 | 0.404 ± 0.07 | 0.804 ± 0.036 | 1.74 ± 0.19 | 0.166 (inactive)
6 | CCN(CC)CC#CC(OC)(c1ccccc1)c1ccccc1.Cl | 0.356 ± 0.088 | 0.414 ± 0.063 | 0.47 ± 0.082 | 0.549 ± 0.019 | 1.16 ± 0.16 | 1.29 ± 0.23 | 0.148 (inactive)
7 | Cc1cccc(Oc2ccc(NC(=O)c3ccco3)cc2)c1 | 0.777 ± 0.18 | 0.981 ± 0.081 | 1 ± 0.095 | 0.516 ± 0.037 | 1.07 ± 0.24 | 1.27 ± 0.14 | 0.97 (active)
8 | Oc1ccccc1C=NNc1nc(-c2ccccc2)cc(-c2ccccc2)n1 | 0.769 ± 0.066 | 1.02 ± 0.088 | 1.03 ± 0.12 | 1.19 ± 0.12 | 1.16 ± 0.16 | 1.26 ± 0.2 | 0.987 (active)
9 | CNC(=O)[C@@H](NC(=O)[C@H](CC(C)C)[C@H](O)C(=O)NO)C(C)(C)C | 1.29 ± 0.097 | 1.15 ± 0.13 | 0.996 ± 0.021 | 0.868 ± 0.048 | 0.983 ± 0.11 | 1 ± 0.13 | 1.01 (active)
10 | C[C@H]1O[C@H]1P(=O)(O)O.NC(CO)(CO)CO | 0.922 ± 0.053 | 1.05 ± 0.064 | 0.977 ± 0.079 | 0.937 ± 0.036 | 1.06 ± 0.15 | 0.989 ± 0.2 | 0.994 (active)
11 | CSc1cc(C=NO)c(SC)s1 | 0.874 ± 0.08 | 0.799 ± 0.1 | 0.886 ± 0.085 | 0.713 ± 0.043 | 0.975 ± 0.15 | 1.01 ± 0.27 | 0.285 (inactive)
12 | Cc1ccc(-c2nc(O)nc3ccccc23)cc1 | 1.28 ± 0.37 | 1.11 ± 0.086 | 1.07 ± 0.086 | 0.786 ± 0.054 | 0.967 ± 0.14 | 0.966 ± 0.11 | 0.931 (active)
13 | COc1ccc(-c2coc3cc(O)ccc3c2=O)cc1 | 0.956 ± 0.29 | 1.1 ± 0.1 | 0.992 ± 0.13 | 0.904 ± 0.034 | 1.06 ± 0.1 | 1.05 ± 0.17 | 1.01 (active)
14 | Cc1ccc(C23CC4CC(CC(CN)(C4)C2)C3)cc1C.Cl | 0.652 ± 0.44 | 0.309 ± 0.056 | 1.08 ± 0.35 | 0.11 ± 0.0065 | 0.32 ± 0.1 | 0.256 ± 0.11 | 0.51 (inactive)
15 | O=C(O)CCC(=O)O.O=C(O[C@H]1CN2CCC1CC2)N1CCc2ccccc2[C@@H]1c1ccccc1 | 0.544 ± 0.087 | 0.886 ± 0.046 | 1.07 ± 0.029 | 0.921 ± 0.1 | 1.05 ± 0.097 | 0.977 ± 0.11 | 0.992 (active)
16 | O=C(Nc1ccc(NS(=O)(=O)c2ccc(Cl)cc2)cc1)c1ccccc1 | 1 ± 0.082 | 1.03 ± 0.091 | 0.911 ± 0.07 | 0.977 ± 0.03 | 1.26 ± 0.091 | 0.955 ± 0.3 | 1.02 (active)
17 | CC1(C)Cc2ccccc2C(C[N+](=O)[O-])=N1 | 0.899 ± 0.07 | 0.901 ± 0.1 | 1.65 ± 0.61 | 0.963 ± 0.056 | 1.26 ± 0.08 | 1.38 ± 0.13 | 0.997 (active)
18 | CCCc1nc(C(C)(C)O)c(C(=O)OCc2oc(=O)oc2C)n1Cc1ccc(-c2ccccc2-c2nnn[nH]2)cc1 [Prestw-1190] | 1.09 ± 0.18 | 1.15 ± 0.2 | 1 ± 0.15 | 0.916 ± 0.036 | 0.987 ± 0.094 | 1.14 ± 0.15 | 1 (active)
19 | CC(=O)Oc1ccc(C(=O)Nc2ccccc2Br)cc1 | 0.856 ± 0.068 | 1.01 ± 0.092 | 0.877 ± 0.066 | 0.953 ± 0.049 | 1.08 ± 0.2 | 0.904 ± 0.26 | 0.992 (active)
20 | Clc1cnc(NC2CCN(c3ncnc4c3CCCC4)CC2)nc1 | 0.969 ± 0.043 | 1.08 ± 0.089 | 1.55 ± 0.24 | 0.698 ± 0.032 | 1.16 ± 0.21 | 1.29 ± 0.47 | 0.954 (active)
21 | Clc1ccc2c(c1)CCc1cccnc1C2=C1CCNCC1 | 0.345 ± 0.04 | 0.654 ± 0.052 | 0.814 ± 0.048 | 0.505 ± 0.026 | 0.81 ± 0.14 | 0.754 ± 0.15 | 0.36 (inactive)
22 | COC(=O)C1=C(C)N(C)C(C)=C(C(=O)OC)C1c1cccc(C(F)(F)F)c1 | 0.884 ± 0.069 | 1.07 ± 0.093 | 0.955 ± 0.082 | 0.995 ± 0.035 | 1.32 ± 0.22 | 0.976 ± 0.073 | 1.01 (active)
23 | COc1ccc(NC(=O)CN2C(=O)c3cccc4cccc(c34)C2=O)cc1 | 0.966 ± 0.059 | 0.998 ± 0.087 | 0.938 ± 0.063 | 0.939 ± 0.033 | 1.2 ± 0.11 | 1.1 ± 0.12 | 1 (active)
24 | O=C(CCCCCN1C(=O)c2cccc3cccc(c23)C1=O)NCCCO | 0.997 ± 0.08 | 0.993 ± 0.064 | 0.919 ± 0.036 | 1.02 ± 0.14 | 1.11 ± 0.053 | 1.08 ± 0.082 | 0.993 (active)
